# Reference: PubChem BioAssay AID602333 (Sanford-Burnham Center for Chemical Genomics, 2012)
# Screen size: about 1,900 compounds; about 240 (13%) were called active.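 Rule for the calls: active = mean inhibition at least 40% at 20 µM, or signal 3 deviations below plate average, so some actives read negative; inactive = the rest.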 These entries were drawn from the full list.
# Target: Prothrombin (Bos taurus) (UniProt P00735)
# Test: blocking of thrombin cleavage of Ub4 substrate – biochemical, fluorescence polarization, single concentration, counter-screen for Rpn11 inhibitor project, confirmation (AID 602333);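 note: plate controls were thrombin with DMSO for no effect and buffer wells lacking thrombin for full effect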
# Conditions: bovine thrombin cleavage of Ub4-pepOG, at 20 µM, active compounds read high
# Prothrombin (Bos taurus), sequence (P00735 whole entry, looked up): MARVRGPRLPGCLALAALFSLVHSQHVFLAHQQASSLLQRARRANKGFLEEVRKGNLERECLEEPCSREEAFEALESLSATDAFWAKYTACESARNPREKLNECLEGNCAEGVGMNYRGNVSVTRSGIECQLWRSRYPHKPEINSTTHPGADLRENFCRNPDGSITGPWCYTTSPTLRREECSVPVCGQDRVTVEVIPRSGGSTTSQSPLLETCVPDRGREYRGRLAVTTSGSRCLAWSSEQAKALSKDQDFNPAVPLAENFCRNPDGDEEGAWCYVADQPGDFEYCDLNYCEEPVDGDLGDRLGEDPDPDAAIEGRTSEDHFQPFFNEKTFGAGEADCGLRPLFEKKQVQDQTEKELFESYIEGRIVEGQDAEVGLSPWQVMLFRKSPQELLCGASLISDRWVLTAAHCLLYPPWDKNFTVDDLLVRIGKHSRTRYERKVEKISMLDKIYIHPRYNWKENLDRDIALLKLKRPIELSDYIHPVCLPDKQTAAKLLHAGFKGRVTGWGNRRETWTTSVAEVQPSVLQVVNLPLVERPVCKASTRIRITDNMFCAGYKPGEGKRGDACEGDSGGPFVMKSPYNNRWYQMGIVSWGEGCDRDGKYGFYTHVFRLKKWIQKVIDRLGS
row,SMILES,inhibition
1,Cc1c(NC(=O)CSc2cccc3cccnc23)c(=O)n(-c2ccccc2)n1C,-11.3% (inactive)
2,CN(C)CCOC1c2ccccc2-c2ccccc21,-14% (inactive)
3,Cc1cc(/C=C2/SC(=O)N(CC(=O)N3CCCC3)C2=O)ccc1N1CCOCC1,23.9% (inactive)
4,O=C(O)c1ccc(NN=CC2=C(N3CCOCC3)/C(=C/c3ccccc3)CC2)cc1,46.5% (active)
5,CCN1CCN(c2cc3nc(C)n(Cc4ccccc4)c(=O)c3cc2NC(=O)c2ccccc2F)CC1,-5.14% (inactive)
6,Cc1ccc(Nc2ccccc2N)cc1,15.5% (inactive)
7,Oc1ccc(/C=N/Nc2nc(-c3ccccc3F)nc3ccccc23)c(O)c1,5.18% (inactive)
8,Cc1oc2c(C)c3oc(=O)c(CC(=O)N[C@@H](CC(C)C)C(=O)N[C@@H](Cc4ccccc4)C(=O)O)c(C)c3cc2c1C,29.3% (inactive)
9,CC(C)(C)NC(=O)CSC(=Nc1ccccc1F)NC#N,4.77% (inactive)
10,N#Cc1ccc(C(=O)Nc2cccc3cccnc23)c(F)c1,-28.1% (inactive)
11,CCNCc1cc2cc(C)ccc2[nH]c1=O,7.4% (inactive)
12,CCCS(=O)(=O)N1CCCC(C(=O)NCc2ccco2)C1 (stereo not given),-12.9% (inactive)
13,COc1ccc(-n2c(SCC(=O)Nc3sc4c(c3C#N)CCCC4)nnc2-c2ccc(O)cc2)cc1,-8.59% (inactive)
14,Cc1ccc2cc(C#N)c(NCCNC(=S)NCCCN3CCOCC3)nc2c1,-7.45% (inactive)
15,O=C(OCc1cc2ccccc2[nH]c1=O)c1cccnc1,-12.2% (inactive)
16,CCCOc1ccc(Cn2c(O)cc(=O)[nH]c2=O)cc1,7.31% (inactive)
17,Cc1nc2ccc(C(=O)N3CCSCC3)cc2s1,-9.73% (inactive)
18,Cc1ccc(Nc2nc(Cl)c(C=O)s2)cc1,47% (active)
19,Cc1ccc(NC(=O)CN2CCc3ccccc3C2)cc1,-14.3% (inactive)
20,N#Cc1c(-c2cccs2)nc(SCC(=O)c2ccc(Br)cc2)[nH]c1=O,15.6% (inactive)
21,CCOc1ccc(-n2c(O)c(/C=N/c3ccnn3Cc3ccncc3)c3ccccc3c2=O)cc1,82.5% (active)
22,Cc1cc(/C=N/Nc2ccc([N+](=O)[O-])cn2)c(C)n1-c1cccc(C(=O)O)c1,-0.18% (inactive)
23,CCOc1ccc(-n2c(O)c(/C=N/Nc3nnc(C)c(=O)[nH]3)c3ccccc3c2=O)cc1,-1.67% (inactive)
24,O=C(CSc1cccc2cccnc12)N/N=C/c1cccnc1,-13.1% (inactive)
25,COc1ccc(NC(=O)Cn2c(-c3ccc(OC)cc3)cn(-c3ccc(C)cc3)c2=O)cc1,29.3% (inactive)
26,O=C(CSc1nc2ccccc2c(=O)[nH]1)Nc1nc(-c2ccc(Br)cc2)cs1,-3.66% (inactive)
27,C/C(=N/Nc1nc(-c2ccccc2)c(CC(=O)O)s1)c1ccccc1,11.8% (inactive)

row,SMILES,inhibition
1,C=CC1=C(C(=O)O)N2C(=O)[C@@H](NC(=O)/C(=N/OCC(=O)O)c3csc(N)n3)[C@H]2SC1,-49.6% (inactive)
2,COc1ccc2[nH]c(=O)c(-c3noc(-c4ccc(F)cc4)n3)cc2c1,2.93% (inactive)
3,CC(=O)/C(=N\Nc1ccc(Cl)cc1Cl)Sc1cccc2cccnc12,1.24% (inactive)
4,CN=c1scc(-c2cc(OC)ccc2OC)n1/N=C/c1c(C)[nH]c2ccccc12,30% (inactive)
5,CS(=O)(=O)c1ccc2c(c1)SC1=NC(=O)/C(=C/c3ccco3)C(=N)N12,26% (inactive)
6,COc1cccc(/C=C(/CC(=O)Nc2ccc(N3CCOCC3)cc2)c2nc3ccccc3s2)c1,7.25% (inactive)
7,Cc1c(N=Nc2ccc(N(C)C)cc2)c(=O)n(-c2ccccc2)n1C,37.7% (inactive)
8,Cc1sc2nc(COC(=O)C(NC(=O)c3ccc(Cl)cc3Cl)C(C)C)[nH]c(=O)c2c1C (stereo not given),13.5% (inactive)
9,CCCCCCSc1ccc([C@@H]2[C@H]3C(=O)N(CC)C(=O)[C@H]3[C@]3(C(=O)OC)CCCCN23)cc1,60.5% (active)
10,Cc1nc2ccccc2nc(=O)c1NNc1ccc([N+](=O)[O-])cc1,28.5% (inactive)
11,CCOC(=O)N1CCC(NC(=O)C(NS(=O)(=O)c2ccc3c(c2)CCN3C(=O)CC)C(C)C)CC1 (stereo not given),1.81% (inactive)
12,CCc1ccc(NC(=O)CS(=O)CC(=O)NCCCc2ccccc2)cc1 (stereo not given),5.42% (inactive)
13,CCOc1cc(/C=C2\SC(N3CCCCC3)=NC2=O)ccc1O,21% (inactive)
14,CCOc1cc(/C=C2\SC(N3CCCC(C)C3)=NC2=O)ccc1O (stereo not given),10% (inactive)
15,CN(C)c1ccc(-n2cccc2/C=C2/SC(=Nc3ccc(F)cc3)NC2=O)cc1,-29.3% (inactive)
16,COc1ccc(CNC(=O)c2nnn(CC(=O)Nc3cc(C)cc(C)c3)c2N)cc1,-6.95% (inactive)
17,COC1=C/C(=C/c2c(N)n3nc(CC(=O)N4CCOCC4)sc3nc2=O)C=CC1=O,36% (inactive)
18,CC(=O)c1sc(N/N=C/c2ccc(C(C)C)cc2)nc1C,-6.77% (inactive)
19,COC(=O)c1ccc(OCC(=O)NC(C)(C)C)cc1,-4.55% (inactive)
20,CC(=O)Nc1ccccc1Sc1ccc2c3c(cccc13)C(=O)N(c1ccc(C)cc1)C2=O,4.95% (inactive)
21,C=CCn1c(SCC(=O)NCc2ccccc2)nnc1-c1cc(Br)ccc1O,-3.07% (inactive)
22,COc1cccc(-c2nn(-c3ccccc3)cc2/C=C(\C#N)C(=O)NCCCn2ccnc2)c1,3.86% (inactive)
23,O=C(CCS(=O)(=O)c1cccc2nonc12)NCCc1ccccc1Cl,-6.4% (inactive)
24,O=C(COc1cccc(F)c1)Oc1ccc(C(=O)c2ccccc2)cc1,-6.51% (inactive)
25,Cc1cc(OCC(=O)Nc2nccs2)c2c(C)c(C)c(=O)oc2c1,-9.45% (inactive)
26,Cc1ccc(N=Cc2c(O)cc(C)oc2=O)c(C)c1,8.99% (inactive)
27,COc1cc(/C=C2/SC(=S)N(Cc3ccccc3)C2=O)cc(OC)c1O,30.8% (inactive)

row,SMILES,inhibition
1,Cc1cccc(OCc2nnc(SCc3nc4cc(C(F)(F)F)ccc4c(=O)[nH]3)o2)c1,42.8% (active)
2,C=CCn1c(=S)[nH]c2scc(-c3ccco3)c2c1=O,-8.62% (inactive)
3,Nc1nonc1-n1nnc(C(=O)N/N=C/c2cc(Br)ccc2O)c1CSC1=NCCS1,2.28% (inactive)
4,CSC1=N/C(=C\C=C\c2cccs2)C(=O)S1,3.5% (inactive)
5,NC(N)=N/N=C/c1ccc(OCc2ccc(Cl)cc2Cl)cc1,-36.6% (inactive)
6,CC(C)Oc1ccc(/C=C(\NC(=O)/C=C/c2ccco2)C(=O)NCCc2nc3ccccc3[nH]2)cc1,21% (inactive)
7,CC(C)Cn1c(CCC(=O)O)ccc1-c1cccs1,-22.2% (inactive)
8,CCCCCCCCCCOC(=O)Cn1c(COc2cccc(OC)c2)[n+](C)c2ccccc21,-11.8% (inactive)
9,Cc1ccc(-c2nnc(-c3ccc(NC(=O)c4cccs4)cc3)o2)cc1,-6.56% (inactive)
10,COc1ccc(Cl)cc1NC(=O)CCS(=O)(=O)c1ccc(Br)cc1,-12.6% (inactive)
11,CCN(CC)C(=O)CSc1nc2ccccc2n1CC(=O)N1CCN(c2ccccc2OC)CC1,-2.4% (inactive)
12,COc1ccc(CC(=O)Nc2ccc(-c3nnc(-c4ccc(C)cc4)o3)cc2)cc1,-14.6% (inactive)
13,CCN1CCCC1CNC(=O)c1cc2c(=O)n(C)c3ccccc3c2n1C (stereo not given),-4.94% (inactive)
14,Cc1nc2ccccc2n1C(=O)N1CCOCC1,-8.33% (inactive)
15,O=C1NC(=O)C2C1C(c1ccc([N+](=O)[O-])cc1)=NN2Cc1ccccc1 (stereo not given),15.8% (inactive)
16,CCC(C)Cn1c(O)cc2nn(-c3nc4ccccc4s3)c(=O)c-2c1C (stereo not given),3.33% (inactive)
17,C=CC[n+]1c(-c2ccc(C)cc2)csc1NNC(=O)Nc1ccccc1,4.61% (inactive)
18,O=C(Nc1ccc(-c2nnc(-c3ccccc3)o2)cc1)c1ccc(Br)o1,-5.94% (inactive)
19,CC1CCN(c2ccc3c(c2)S(=O)(=O)c2cc(C(=O)O)ccc2C3=O)CC1,18.1% (inactive)
20,CCOc1ccc(NC(=O)c2ccc(NC(=O)COC(=O)c3ccc(NC(=O)CC#N)cc3)cc2)cc1,-22.9% (inactive)
21,COc1cccc(NC(=O)C(C)Oc2ccccc2)c1 (stereo not given),-2.75% (inactive)
22,Cc1ccc(NC(=O)c2c(NC(=O)CCC(=O)O)sc3c2CCCCC3)cc1,-10.8% (inactive)
23,CCc1ccc(-c2cc(C(=O)NCc3ccco3)c3ccccc3n2)s1,33.8% (inactive)
24,CC(C)CC1C(=O)N(Cc2cn(Cc3ccco3)nn2)CCS(=O)(=O)N1Cc1ccc(-c2ccc(Cl)c(Cl)c2)cc1 (stereo not given),-6.74% (inactive)
25,Oc1c(CN2CCCC2)cc(COCc2ccccc2)c2cccnc12,-28.1% (inactive)
26,CCC/C=C(\CCC)C(NC(=O)Cc1ccccc1)c1ccc(C(=O)OC)cc1 (stereo not given),-11.1% (inactive)
